Pf growth 96h = P. falciparum growth inhibition at 96 hour, primary screen for plastid delayed-death inhibitors; P. falciparum luciferase reporter growth, 96 h; Potency, µM (top dose mostly 28.7 µM), without a hit: top-dose activity change, negative = inhibition, usual class: inhibitors; actives 6.9% (n = 320,000); AID 504834; also: % is scaled to controls: 0 for no effect and ±100 for the full control effect
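Infected RBCs, 2% Hct / 0.05% parasitemia final; luciferase-reporter P. falciparum; cpd 96 h, 37 C, 5% CO2; luciferase detection reagent; luminescence.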
HCV inhibitor = inhibitors of hepatitis C virus infection; Huh7.5.1 HCVcc-Cre infection, luciferase reporter, 44 h; actives 3.4% (n = 340,000); AID 651820; Potency, µM (series often up to 41.8 µM), inactives show at the highest dose activity change, negative = inhibition, actives largely listed as inhibitors; also: % is scaled to controls: 0 for no effect and ±100 for the full control effect
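Whole-lifecycle infectious HCVcc-Cre system; cells 1,000/well, compound then virus (~0.5 moi) added 4 h after plating, 44 h culture. Luciferase read 15 sec following 15 min substrate incubation, room temp.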
Pf growth 48h = P. falciparum growth inhibition at 48 hours (one generation) | P. falciparum luciferase growth in erythrocytes, 48 h | Potency, µM (top dose mostly 28.7 µM), inactives show at the highest dose activity change, negative = inhibition, actives largely listed as inhibitors | actives 5.9% (n = 310,000) | AID 504832; also: % is scaled to controls: 0 for no effect and ±100 for the full control effect
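First compound was added to culture medium, then infected red cells at 0.1% parasitemia and 2% hematocrit (final). After incubation at 37 C under 5% CO2, luciferase detection reagent was dispensed and light output recorded.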
NS1 function inh = influenza NS1 inhibition | actives 0.4% (n = 270,000) | Potency, µM (doses to about 46.1 µM), for inactives: at the top dose activity, positive = more growth; calls by dose curve; also: actives are rising curves; nearly all actives have a fitted effect of over 50% in size
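S. cerevisiae expressing influenza A NS1, grown in glucose, washed, then diluted 1:100 into pH 6.0 -URA galactose medium with 23 nl compound. Growth recovery read as OD600; NS1-free strain serves as control.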
VACV mCherry inh = inhibitors of vaccinia virus infection (mCherry reporter signal); Vaccinia virus mCherry reporter infection, fluorescence; Potency, µM (doses to about 36.5 µM), for inactives: top-dose activity change, negative = inhibition, hits mostly inhibitors; actives 0.63% (n = 310,000); AID 720579; calls by dose curve; tested in A549 cells; also: % is scaled to controls: 0 for no effect and ±100 for the full control effect; nearly all actives have a fitted effect of over 35% in size
Vaccinia Venus = vaccinia inhibition (Venus reporter) | AID 720580 | Potency, µM (top dose mostly 36.5 µM), without a hit: at the top dose activity change, negative = inhibition, hits mostly inhibitors | actives 0.46% (n = 330,000) | Vaccinia virus Venus reporter expression, fluorescence; calls by dose curve; tested in A549 cells; also: % is scaled to controls: 0 for no effect and ±100 for the full control effect; nearly all actives have a fitted effect of over 30% in size
The depositor's hits bear a star; i = inactive; ? = inconclusive; . = no result shown; [ ] = dose if it differs, or a comment. Rows were chosen to be rich in hits. Some 11% of all compounds tested hit in one or more screens of this group. Unless noted, calls follow the shape of the dose curve; as a rule, active = well fitted inhibition curve with a large enough effect; inconclusive = small, poorly fitted or top-dose-only effect, or another doubt; inactive = no such curve, though single readings can be large or run the other way. Potency is read from the fitted curve at half-maximal effect.

SMILES	Pf growth 96h	HCV inhibitor	Pf growth 48h	NS1 function inh	VACV mCherry inh	Vaccinia Venus
CCOc1ccc(C(c2c(NC(=O)c3ccccc3)sc(C)c2C)N2CCN(CCO)CC2)cc1 (stereo not given)	5.2µM*	?	?	8%	-14%	-15%
O=C(OCC(=O)N1CCc2ccccc21)c1ccccc1	187%	?	181%	-14%	.	-11%
Cc1ccc(C(=O)Cn2c(C(=O)O)cc3ccccc32)cc1	39%	?	-1%	-42%	i	-18%
CCc1ccccc1NC(=S)NC1CC2CCC(C1)N2Cc1ccc(F)cc1 (stereo not given)	-8%	-14%	7.4µM*	-1%	.	.
COCCCNc1cc(C)nc2ccccc12	95%	6%	2%	3%	-9%	-2%
O=C(NCCc1ccc(Cl)cc1)C1CCC(CNc2nc(=S)[nH]c3ccccc23)CC1 (stereo not given)	-1%	11µM*	?	2%	-4%	-2%
O=C1CSC(c2cccnc2)N1Cc1ccc(Cl)c(Cl)c1 (stereo not given)	-11%	4%	?	-2%	.	.
COc1cc(Nc2cc(C)nc3ncnn23)cc(OC)c1OC	?	12%	9.3µM*	3%	-6%	-5%
CCOC(=O)c1sc(-c2ccccc2)cc1N	.	?	146%	-11%	.	.
COc1ccc(CN2CCNC(=O)C2CC(=O)NC2CCCCC2)c(OC)c1 (stereo not given)	9.3µM*	14%	-17%	-9%	-14%	-17%
Cc1ccccc1NC(=O)CCl	?	-17%	?	3%	.	.
CC(=O)Nc1c(C(=O)NCc2ccccc2)nnn1Cc1ccccc1	3%	8%	2%	6%	-8%	-1%
CC(C)CCNC(=O)c1cc(S(=O)(=O)N2CCc3ccccc32)cn1C	1.2µM*	?	-3%	7%	-2%	-11%
O=C(Cn1c(=O)c2cccn2c2ccccc21)NCCc1ccccc1	?	-5%	11%	20%	3%	-8%
COc1ccc(CCNC(=O)CCS(=O)(=O)c2ccc(Br)cc2)cc1OC	-2%	8%	11%	.	i	-13%
CC(C)C[C@H](NC(=O)N1CC(=O)Nc2ccccc21)C(=O)N[C@H](Cc1c[nH]c2ccccc12)C(=O)O	?	-74%	16%	17%	-5%	-3%
N=c1c2c(ncn1CCCO)Oc1c(ccc3ccccc13)C2c1ccccc1 (stereo not given)	?	11µM*	?	-6%	.	.
CCCCCCSc1ccc(-c2nc3ccc(C)cn3c2NC2CCCCC2)cc1	13µM*	29%	9.3µM*	.	-18%	-15%
Cc1cc(Cn2ccnc2)c(C)c([N+](=O)[O-])c1Cn1ccnc1	?	0%	10µM*	3%	.	.
CCOc1ccc(-c2[nH]nc3c2C(c2ccc4c(c2)OCO4)C(C#N)=C(N)O3)cc1OC (stereo not given)	13µM*	21%	-16%	-16%	-7%	-14%
CSc1ccc(C2c3[nH]c4ccccc4c3CCN2C(=O)c2ccnn2C)cc1 (stereo not given)	?	2%	?	9%	?	-15%
COc1cccc(CN2CCN(Cc3cccc(Oc4ccccc4)c3)CC2)c1OC	9%	?	10%	-6%	-28%	-28%
Nc1ccc(Br)cc1C(=O)O	?	7%	-2%	10%	-7%	-3%
Cc1ccc(NC(=O)c2oc3ccc(S(=O)(=O)N4CCC5(CC4)OCCO5)cc3c2C)cc1C	?	?	13µM*	14%	-9%	-4%
CCOC(=O)c1ccc(NC(=O)CN(c2ccc(C)cc2)S(=O)(=O)c2c(C)n[nH]c2C)cc1	8%	?	13µM*	-1%	-4%	-23%
SMILES	Pf growth 96h	HCV inhibitor	Pf growth 48h	NS1 function inh	VACV mCherry inh	Vaccinia Venus
CC(=O)c1sc(NC(=O)C=C(C)C)nc1C	.	10%	101%	-5%	.	.
Clc1ccc(-c2csc3ncnc(NCCN4CCOCC4)c23)cc1	?	?	.	-6%	-27%	?
Cc1ccc2cc(CN(CC3CCCO3)C(=S)Nc3ccccc3)c(=O)[nH]c2c1C (stereo not given)	-5%	?	10µM*	?	?	-17%
COC(=O)C1OC(OC2CC[C@]3(C)C(CC[C@@]4(C)[C@@H]3CC=C3[C@@H]5CC(C)(C)CC[C@]5(C(=O)OC5OC(CO)C(O)C(O)C5O)CC[C@]34C)C2(C)C)C(O)C(O)C1O[C@H]1OCC(O)C(O)C1O (stereo not given in full)	.	10µM*	.	.	-9%	-24%
C/C(=N\Nc1nc(N)cc(Cl)n1)c1ccc(F)cc1	-1%	?	-12%	5%	-11%	-14%
COC(=O)C1=C(C)N(CC(C)C)C(=O)/C1=C\c1cccs1	.	16µM*	.	5%	-14%[1.46 µM]	-15%
CCN(c1ccccc1)S(=O)(=O)c1ccc(NC(=O)c2nc(SC(C)C)ncc2Cl)cc1	.	.	.	.	-16%	-5%
CCOc1ccc(NC(=O)c2ccc(NC(=O)c3cn4c5c(c(N6CCN(C)CC6)c(F)cc5c3=O)OCC4C)cc2)cc1 (stereo not given)	2.6µM*	-28%	2.3µM*	-8%	-13%	-9%
COc1cccc(NC2c3ccccc3C(=O)N2Cc2ccco2)c1 (stereo not given)	?	?	.	-4%	2%	-3%
OC(COCc1cccs1)CN1CCCCCC1 (stereo not given)	5%	-22%	13µM*	?	.	?
CC(c1ccco1)N(C(=O)c1ccc(C(F)(F)F)cc1)c1ccccn1 (stereo not given)	27%	6%	-1%	.	-11%	-9%
CC(=O)c1ccc(S(=O)(=O)N2CCN(C(=O)c3ccc(-n4nc(C)c(Cl)c4C)cc3)CC2)cc1	13µM*	6.3µM*	?	.	.	.
CC1(C)Oc2ccc3ccc(=O)oc3c2/C(=C/Nc2ccc(O)cc2)C1=O	-14%	?	?	8%	-30%	?
CC1CN(C(=O)CSc2nc(-c3ccccc3)cs2)CC(C)O1 (stereo not given)	.	23%	6%	-23%	.	-12%
Cc1cc(N2CCN(c3ccc([N+](=O)[O-])c4cccnc34)CC2)c2ccccc2n1	7.4µM*	-17%	-18%	13%	-20%	-11%
Cc1cc(C)n(CC(=O)N/N=C/c2ccc3c(c2)OCO3)n1	3.7µM*	-1%	32%	7%	-26%	-6%
Cc1cc(NC(=O)CCS(=O)(=O)c2nc(-c3ccccc3)cc(C(F)(F)F)n2)no1	-18%	10µM*	0%	-1%	.	?
Cc1cccc(CSc2nc3[nH]ncc3c(=O)[nH]2)c1	3%	-1%	21%	.	i	-16%
CC(C)CC(COCc1cccc(Cl)c1)N1CCN(C(=O)c2cccc(C(F)(F)F)c2)CCC1=O (stereo not given)	10µM*	3%[8.37 µM]	?	-30%	-5%	?
CCc1cccc(CC)c1NC(=O)C1SC(=Nc2ccccc2C)C(c2nc3ccccc3s2)=C1N (stereo not given)	7.4µM*	0%	.	26%	.	.
Cc1nn(Cc2ccc(C(=O)Nc3ccc(C(=O)OC(C)C)cc3)o2)c(C)c1Cl	20%	?	15µM*	0%	-6%	-28%
Cc1ccc(Cn2ncc3c(NCCN(C)C)ncnc32)cc1	0%	8%	27%	-2%	.	.
CCCCCCCOc1ccc(C2CC(=O)N(C)C2=O)cc1 (stereo not given)	?	8%	26%	11%	-21%	-18%
